Measurements reported in PubChem BioAssay (NCI).
About 83,000 compounds went through this panel and 20% of them were active in at least one assay; those are over-represented in the sample as a whole.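 Single-dose data. Exposure time 48 hours. Values below 10 considered active.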 Unmarked numbers belong to inactive results. Calls of active or inactive are those of the source.

Tests used:
Test in all cases: NCI-60 one-dose screen, 48 h (100 = growth as untreated, 0 = no growth, -100 = all killed)
Conditions in all cases: 10 µM unless noted
HCT-15 colon = tested on: HCT-15 colon
HT29 colon = tested on: HT29 colon
SNB-75 CNS = tested on: SNB-75 CNS
SNB-19 CNS = tested on: SNB-19 CNS
U251 CNS = tested on: U251 CNS
PC-3 prostate = tested on: PC-3 prostate
SK-MEL-5 melanoma = tested on: SK-MEL-5 melanoma
UACC-62 melanoma = tested on: UACC-62 melanoma
LOX IMVI melanoma = tested on: LOX IMVI melanoma
SK-MEL-28 melanoma = tested on: SK-MEL-28 melanoma

CN1CCN(c2ccc(N3Cc4ccccc4OC4=C3C(=O)c3c(O)ccc(O)c3C4=O)cn2)CC1
growth (HCT-15 colon): -74.9% (active) | growth (HT29 colon): -42.8% (active) | growth (SNB-75 CNS): -21.8% (active) | growth (SNB-19 CNS): 11% | growth (U251 CNS): -4.98% (active) | growth (PC-3 prostate): 1.25% (active) | growth (SK-MEL-5 melanoma): -61.9% (active) | growth (UACC-62 melanoma): -59.9% (active) | growth (LOX IMVI melanoma): -71.4% (active) | growth (SK-MEL-28 melanoma): -60% (active)

COS(=O)(=O)CCN(CCOS(C)(=O)=O)S(C)(=O)=O
growth (HCT-15 colon): 95.4% | growth (HT29 colon): 85.4% | growth (SNB-75 CNS): 90.4% | growth (SNB-19 CNS): 107% | growth (U251 CNS): 96.8% | growth (PC-3 prostate): 94.8% | growth (SK-MEL-5 melanoma): 104% | growth (UACC-62 melanoma): 102% | growth (LOX IMVI melanoma): 96.5% | growth (SK-MEL-28 melanoma): 99.1%

C=CCn1c(SCC(=O)Nc2ccc(/C(C)=N\O)cc2)nnc1-c1cc(-c2ccccc2)nc2ccccc12
growth (HCT-15 colon): 50.8% | growth (HT29 colon): 49.9% | growth (SNB-75 CNS): 58.3% | growth (SNB-19 CNS): 68.5% | growth (U251 CNS): 59.1% | growth (PC-3 prostate): 43.5% | growth (SK-MEL-5 melanoma): 48.4% | growth (UACC-62 melanoma): 24.3% | growth (LOX IMVI melanoma): -58.1% (active) | growth (SK-MEL-28 melanoma): 86.7%

Fc1ccc(-c2ccnc3nc(-c4ccncc4)nn23)cc1
growth (HCT-15 colon): 103% | growth (HT29 colon): 97.3% | growth (SNB-75 CNS): 90.1% | growth (SNB-19 CNS): 112% | growth (U251 CNS): 104% | growth (PC-3 prostate): 97.2% | growth (SK-MEL-5 melanoma): 106% | growth (UACC-62 melanoma): 116% | growth (LOX IMVI melanoma): 100% | growth (SK-MEL-28 melanoma): 111%

C=CC[C@]1(O)CC[C@H]2[C@@H]3CCc4cc(O)ccc4[C@H]3CC[C@@]21C
growth (HCT-15 colon): 81.4% | growth (HT29 colon): 91.2% | growth (SNB-75 CNS): 75.7% | growth (SNB-19 CNS): 94.4% | growth (U251 CNS): 93.4% | growth (PC-3 prostate): 85.6% | growth (SK-MEL-5 melanoma): 99.6% | growth (UACC-62 melanoma): 89.4% | growth (LOX IMVI melanoma): 92.6% | growth (SK-MEL-28 melanoma): 101%

COc1ccc(C2=NN(C=O)C(c3ccc(OS(=O)(=O)c4ccc(C)cc4)c(OC)c3)C2)cc1 (stereo not given)
growth (HCT-15 colon): 61.8% | growth (HT29 colon): 35% | growth (SNB-75 CNS): 68.9% | growth (SNB-19 CNS): 62.5% | growth (U251 CNS): 60.3% | growth (PC-3 prostate): 48.4% | growth (SK-MEL-5 melanoma): 6.93% (active) | growth (UACC-62 melanoma): 50.1% | growth (LOX IMVI melanoma): 57.3% | growth (SK-MEL-28 melanoma): 75.5%

CN=C1C=C/C(=N/N=c2/ccn(O)cc2C)C=C1C
growth (HCT-15 colon): 97.2% | growth (HT29 colon): 99.5% | growth (SNB-75 CNS): 84.4% | growth (SNB-19 CNS): 101% | growth (U251 CNS): 102% | growth (PC-3 prostate): 95.2% | growth (SK-MEL-5 melanoma): 97.8% | growth (UACC-62 melanoma): 89% | growth (LOX IMVI melanoma): 95.4% | growth (SK-MEL-28 melanoma): 120%

N#Cc1c(N)n(C2OC(CO)C(O)C2O)c2ncnc(N)c12 (stereo not given)
growth (HCT-15 colon): -4.45% (active) | growth (HT29 colon): 2.5% (active) | growth (SNB-75 CNS): -37.5% (active) | growth (SNB-19 CNS): 5.99% (active) | growth (U251 CNS): 15.2% | growth (PC-3 prostate): -13.5% (active) | growth (SK-MEL-5 melanoma): -33.4% (active) | growth (UACC-62 melanoma): -49.6% (active) | growth (LOX IMVI melanoma): -52.4% (active) | growth (SK-MEL-28 melanoma): -60.9% (active)

Clc1ccc(Nc2ncnc3c2sc2ncccc23)c(Cl)c1
growth (HCT-15 colon): 47.7% | growth (HT29 colon): 39.4% | growth (SNB-75 CNS): 42.3% | growth (SNB-19 CNS): 27.4% | growth (U251 CNS): 27% | growth (PC-3 prostate): 49.5% | growth (SK-MEL-5 melanoma): 28% | growth (UACC-62 melanoma): 12.7% | growth (LOX IMVI melanoma): 4.08% (active) | growth (SK-MEL-28 melanoma): 65.9%

CCCCNCC(O)c1cc2c(Cl)cc(Cl)cc2c2cc(C(F)(F)F)ccc12 (stereo not given)
growth (HCT-15 colon): -60.4% (active) | growth (HT29 colon): -84.4% (active) | growth (SNB-75 CNS): -87.6% (active) | growth (SNB-19 CNS): -71.5% (active) | growth (U251 CNS): -95.5% (active) | growth (PC-3 prostate): -89.6% (active) | growth (SK-MEL-5 melanoma): -35.4% (active) | growth (UACC-62 melanoma): -84.4% (active) | growth (LOX IMVI melanoma): -77.8% (active) | growth (SK-MEL-28 melanoma): -88.4% (active)

COc1ccc(-c2nsc3c2NC(=O)CC3c2cccc(F)c2)cc1 (stereo not given)
growth (HCT-15 colon): 23% | growth (HT29 colon): 10.4% | growth (SNB-75 CNS): 68.5% | growth (SNB-19 CNS): 82.7% | growth (U251 CNS): 45.6% | growth (PC-3 prostate): 49.4% | growth (SK-MEL-5 melanoma): 32.5% | growth (UACC-62 melanoma): 48.5% | growth (LOX IMVI melanoma): 50.9% | growth (SK-MEL-28 melanoma): 65.4%

Cc1cc(Cl)c2ccc(N(C)C)cc2n1
growth (HCT-15 colon): 94.9% | growth (HT29 colon): 102% | growth (SNB-75 CNS): 82.7% | growth (SNB-19 CNS): 95% | growth (U251 CNS): 92.8% | growth (PC-3 prostate): 101% | growth (SK-MEL-5 melanoma): 102% | growth (UACC-62 melanoma): 101% | growth (LOX IMVI melanoma): 96.9% | growth (SK-MEL-28 melanoma): 101%

NS(=O)(=O)c1ccc(N2N=C(c3ccc(Br)cc3)CC2c2cn(-c3ccccc3)nc2-c2ccc(Cl)cc2)cc1 (stereo not given)
growth (HCT-15 colon): 78.7% | growth (HT29 colon): 76.6% | growth (SNB-75 CNS): 92.4% | growth (SNB-19 CNS): 96% | growth (U251 CNS): 86.9% | growth (PC-3 prostate): 73.3% | growth (SK-MEL-5 melanoma): 99.7% | growth (UACC-62 melanoma): 82.5% | growth (LOX IMVI melanoma): 88% | growth (SK-MEL-28 melanoma): 108%

COc1ccc(C2=CC(c3ccc(OC)cc3Br)N3C=CSC3=N2)cc1 (stereo not given)
growth (HCT-15 colon): 27.5% | growth (HT29 colon): -6.33% (active) | growth (SNB-75 CNS): 63.7% | growth (SNB-19 CNS): 62.3% | growth (U251 CNS): 37.2% | growth (PC-3 prostate): 50.4% | growth (SK-MEL-5 melanoma): 78.7% | growth (UACC-62 melanoma): 71.2% | growth (LOX IMVI melanoma): 16.6% | growth (SK-MEL-28 melanoma): 84%
